# Screens as filed in PubChem.
# ALOX12 inh: ALOX12 (human) lipoxygenase inhibition | purified 12hLO, xylenol orange hydroperoxide absorbance | Potency, µM (titrated, usually from 108 µM), inactives show at the highest dose activity change, negative = inhibition, actives largely listed as inhibitors | 580,000 compounds, 1.1% hits; further: on the % scale 0 is the no-effect control and ±100 the full control effect
#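 Purified human 12hLO at 150 nM in 25 mM Hepes, 0.01% Triton X-100, pH 7.0, preincubated 15 min at room temperature with compound. Reaction started with 40 uM arachidonic acid, 30 min at room temperature. Hydroperoxide measured by Fe-xylenol orange, 573/405 nm absorbance ratio.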
# G9a block: blocks human histone lysine methyltransferase G9a; 350,000 compounds, 8.8% hits; Potency, µM (titrated, usually from 102 µM), inactives show at the top dose activity, negative = inhibition, most hits filed as inhibitors; G9a H3K9 monomethylation, AlphaScreen, 2 h; further: on the % scale 0 is the no-effect control and ±100 the full control effect; nearly all actives have a fitted effect of over 75% in size
#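 Chemiluminescent proximity detection of H3K9 monomethylation, read after 10 min bead incubation in the dark. Reaction: 20 nM G9a, 500 nM biotin-H3K9 peptide, 20 uM SAM cofactor, 2 h, room temperature, following 15 min enzyme-compound preincubation.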
# HP1b binding inh: HP1-beta chromodomain-methylated histone interaction inhibition; 390,000 compounds, 0.56% hits; AID 540317; Potency, µM (top dose mostly 114 µM), without a hit: at the highest dose activity change, negative = inhibition, actives largely listed as inhibitors; AlphaScreen HP1-beta / biotin-H3K9me3 peptide binding; further: nearly all actives have a fitted effect of over 70% in size
#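 HP1-beta protein (50 nM final) preincubated 30 min at room temperature with biotinylated H3(1-18)K9me3 peptide (50 nM) in PBS pH 7.4, 0.01% Tween-20, then compound added for 30 min. AlphaScreen streptavidin donor/nickel chelate acceptor beads (10 ug/mL final), 30 min dark, luminescence read.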
# BAZ2B inh: BAZ2B (human) inhibition | Q9UIF8 | AID 504333 | AlphaScreen BAZ2B-H3K14Ac peptide displacement | 360,000 compounds, 4.4% hits | Potency, µM (doses to about 114 µM), for the others: at the highest dose activity change, negative = inhibition, usual class: inhibitors; further: on the % scale 0 is the no-effect control and ±100 the full control effect; nearly all actives have a fitted effect of over 60% in size
#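 In this displacement format the biotinylated H3(5-23) peptide acetylated at Lys14 serves as ligand at 50 nM, with BAZ2B at 50 nM in PBS pH 7.4 containing 0.01% Tween-20. Donor and acceptor beads are 10 ug/mL final.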
# Sfp PPTase inh: inhibitors of Bacillus subtilis Sfp phosphopantetheinyl transferase. Biochemical Sfp PPTase activity, qHTS. Potency, µM, for inactives: largest response in the series, negative = inhibition, hits mostly inhibitors. 310,000 compounds, 3.5% hits. AID 1490;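 further: the enzyme is Sfp with the accession as filed and its product quenches rhodamine fluorescence; 0% = enzyme reaction without inhibitor and -100% = no enzyme wells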
#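 Step 1, compound plus 15 nM Sfp-PPTase, 15 min, room temperature. Step 2, add rhodamine-CoA (5 uM) and BHQ-2-YbbR (12.5 uM). Step 3, read 525/598 nm fluorescence at 0 and 30 min.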
# JMJD2A Tudor inh: inhibitors of human JMJD2A Tudor domain; 390,000 compounds, 4.4% hits; AlphaScreen JMJD2A-Tudor / H3K4me3 peptide binding; Potency, µM (doses to about 114 µM), for inactives: at the highest dose activity change, negative = inhibition, hits mostly inhibitors; AID 504339; further: on the % scale 0 is the no-effect control and ±100 the full control effect; nearly all actives have a fitted effect of over 50% in size
# An asterisk follows results filed as active; ? = inconclusive; · = not tested or not shown; [ ] = dose if it differs, or a comment. Rows were chosen to be rich in hits. Some 8.7% of all compounds tested hit in one or more screens of this group. The call rests on the fitted dose curve; in most records, active means well fitted curve in the direction sought with a large enough effect; inconclusive means small, poorly fitted or top-dose-only effect, or another doubt; inactive means no such curve, though single readings can be large; an effect the other way counts as inactive or inconclusive. Potency means the concentration at half of the fitted maximal effect.
SMILES,ALOX12 inh,G9a block,HP1b binding inh,BAZ2B inh,Sfp PPTase inh,JMJD2A Tudor inh
CCSc1nc(N)c(C#N)c(-c2ccco2)c1C#N,2%,-13%[59 µM],55%,5%,5%,-21%
CCNC(=O)Cn1nc(C)c2c(C(=O)OC)cc(C3CC3)nc21,2%,·,·,·,·,·
Cc1noc(C)c1CSCC(=O)Nc1nc2c(F)cc(F)cc2s1,?,?,-18%,50µM*,·,45µM*
CC(=O)C1=C(C)N(Cc2ccc(Cl)cc2)C(=S)NC1c1cccc(Br)c1 (stereo not drawn),40µM*,·,·,·,·,·
Nc1c(C(=O)Nc2ccc(F)cc2)sc(=S)n1-c1ccccc1F,?,7.9µM*,-22%,-12%,32µM*,-19%
CCc1oc(C(=O)OC)cc1CSC(=N)N,-6%,50µM*,12%,-6%,12%,-15%
COc1cc(OC)c(OC)cc1/C=N/NC(=O)c1ccc(=O)n(C)c1,1%,23%[59 µM],18%,-4%,11%,-18%[57.1 µM]
O=C(CCC(=O)c1ccc(F)cc1)OCC(=O)c1cc(Cl)ccc1Cl,-12%,·,·,·,·,·
Cc1ccc([N+](=O)[O-])cc1S(=O)(=O)N1CCCC1,-2%,?,7%,5%,7%,-8%
O=S(=O)(c1ccc(NC(=S)NN=C(Cc2ccccc2)Cc2ccccc2)cc1)N1CCOCC1,?,·,-20%,50µM*,?,-9%[11.4 µM]
COc1cccc(-c2nc(C3CC(=O)N(c4ccc(F)cc4)C3)no2)c1 (stereo not drawn),24%,·,·,·,·,·
COc1cc(CN2CCN(Cc3ccccc3C)CC2)cc(OC)c1O,1µM*,·,·,·,·,·
NNC(=O)c1cn2ccccc2n1,-5%,3.2µM*,28%,18µM*,79µM*,20µM*
CCN1CCN(Cc2nc3ccc([N+](=O)[O-])cc3c(=O)n2-c2ccc(OC)cc2OC)CC1,31%,29%,-20%,23%,-4%,-12%
COC(=O)c1ccc(N2C(=O)CC(SCC(=O)Nc3ccc(OC)cc3)C2=O)cc1 (stereo not drawn),?,·,35%,0%,-19%,-9%
Cn1c(N)c(C(=O)Nc2ccc3ccccc3c2)sc1=S,?,7.1µM*,-21%,0%,14µM*,-18%
CCC(=O)Nc1ccc(NCc2ccc(-c3ccccc3)cc2)cc1,59%,25µM*,4%,-27%,-5%,?
Fc1ccc(C(c2nnnn2Cc2cccs2)N2CCN(C3CCCC3)CC2)cc1 (stereo not drawn),?,-25%[59 µM],16%,?,5%,-5%
Cc1ccc(C2C(C#N)=C(N)SC(N)=C2C#N)c(C)c1,·,?,49%,3%,79µM*,89µM*
Nc1ccc2c(c1)C(=O)C(=O)c1ccccc1-2,?,6%[0.501 µM],20µM*,?,13%,?
CCOc1ccc2nc(SC3CC(=O)N(c4ccc(C)c(C)c4)C3=O)nc(C)c2c1 (stereo not drawn),28%,·,·,·,·,·
CCOC(=O)C1CCN(Cc2nc3ccc([N+](=O)[O-])cc3c(=O)n2-c2ccc(OC)cc2OC)CC1,-3%,32µM*,0%,-38%,5%,-28%
COc1ccc(/C=C2/C(=O)ON=C2C)cc1Br,?,?,14%,-17%,?,-29%
O=C(CNC(=O)c1ccccc1)NCCc1ccc(O)c(O)c1,?,8.9µM*,·,-19%,50µM*,·
COc1ccc(NC(=O)C(=O)NCCCn2ccnc2)cc1,0%,2%,-9%,-5%,8%,-20%
SMILES,ALOX12 inh,G9a block,HP1b binding inh,BAZ2B inh,Sfp PPTase inh,JMJD2A Tudor inh
NC(=S)NN=C1c2cc(OCCN3CCOCC3)ccc2-c2ccc(OCCN3CCOCC3)cc21,·,32µM*,?,40µM*,-7%,?
Cc1cccc(NC2=C(NCCO)C(=O)c3ccccc3C2=O)c1,-30%,32µM*,20µM*,20µM*,-12%,56µM*
COc1ccc(NC(=O)C(C)Sc2ncnc3c2sc2nc4c(cc23)COC(C)(C)C4)cc1 (stereo not drawn),28%,·,·,·,·,·
N#Cc1nc(COc2ccccc2Cl)oc1N1CCCCCC1,11%[57.4 µM],-5%[59 µM],?,?,-2%,-21%
COc1ccc(NC(=O)CCN2C(=O)c3ccccc3C2=O)c(OC)c1,31%,8%,5%,4%,18%,-17%
CC(Oc1ccc(Br)cc1)C(=O)Nc1nc(-c2ccccn2)cs1 (stereo not drawn),?,20µM*,-16%,56µM*,40µM*,79µM*
Cc1cccc(Nc2nc(-c3sc(C)nc3C)cs2)c1,3%,?,?,?,-20%,?
Cc1cc(OCCN2CCCCCC2)ccc1[N+](=O)[O-],?,25µM*,?,56µM*,12%,?
CCN1CCN(c2ccc(NC(=O)c3ccc(S(=O)(=O)NCc4ccco4)cc3)cc2)CC1,-15%,·,·,·,·,·
CCCCCCCCS(=O)(=O)CCCCCl,10%,·,·,·,·,·
CC(C)C[C@H](NC(=O)OC(C)(C)C)c1nnc(SCc2ccccc2)o1,-18%,?,52%,7%,10%,5%
COCCCNC(=O)N1CCc2nn(C)c(=O)n2CC1,22%,·,·,·,·,·
COc1ccccc1/C=N\NC(=O)c1c(C)nc2ccc(Cl)cn12,18%,0%[59 µM],22%,11%,19%,-6%
CCN1C(=O)/C(=C\C=C\c2ccccc2[N+](=O)[O-])SC1=S,?,10µM*,?,·,-13%,?
CCSc1nnc(NC(=O)CSc2nnc(Cc3cccn3C)n2-c2ccc(F)cc2)s1,25%,-9%,27%,-3%,4%,-11%
CC1=[N+](C)c2ccc3ccccc3c2C1(C)C,?,8.9µM*,-5%,50µM*,?,?
Cc1cccn2c(=O)c(C=C(C#N)C#N)c(N3CCN(c4ccccc4)CC3)nc12,-51%,?,-7%,?,-1%,?
CCC(=O)c1ccc(OCC(O)CNCc2ccc(F)cc2)cc1 (stereo not drawn),-1%,17%,?,1%,20%,-17%
O=C1CCCN1Cc1nc(-c2ccc(F)c(Cl)c2)no1,64%,·,·,·,·,·
Cc1nnc(NC(=O)C2CC(=O)N(c3ccc4c(c3)OCCO4)C2)s1 (stereo not drawn),11%,16%[2.33 µM],19%,-3%,·,-28%
CCOc1ccc(NC(=O)N2CCc3c(c4ccccc4n3C)C2)cc1,15%,·,·,·,·,·
O=S(=O)(Nc1nc2n(n1)C(c1ccccc1)C=C(c1ccc(Cl)cc1)N2)c1ccccc1 (stereo not drawn),?,?,55%,79µM*,·,-5%
Cc1[nH]c2ccccc2c1/C=C/c1cc[n+](C)cc1,-98%,14%[12.7 µM],13%,56µM*,-12%,-12%
